Anthrax LF inh2 = Bacillus anthracis LF protease inhibitors, primary screen, biochemical, multiplex microsphere, MLPCN library; inhibition, % at 10 µM; AID 588501, 2011; multiplex microsphere protease cleavage assay; 360,000 tested, 0.12% active; Lethal factor (Bacillus anthracis), P15917; note: plate controls were buffer without enzyme for full effect and enzyme alone for no effect
Target sequence (P15917 whole entry, looked up): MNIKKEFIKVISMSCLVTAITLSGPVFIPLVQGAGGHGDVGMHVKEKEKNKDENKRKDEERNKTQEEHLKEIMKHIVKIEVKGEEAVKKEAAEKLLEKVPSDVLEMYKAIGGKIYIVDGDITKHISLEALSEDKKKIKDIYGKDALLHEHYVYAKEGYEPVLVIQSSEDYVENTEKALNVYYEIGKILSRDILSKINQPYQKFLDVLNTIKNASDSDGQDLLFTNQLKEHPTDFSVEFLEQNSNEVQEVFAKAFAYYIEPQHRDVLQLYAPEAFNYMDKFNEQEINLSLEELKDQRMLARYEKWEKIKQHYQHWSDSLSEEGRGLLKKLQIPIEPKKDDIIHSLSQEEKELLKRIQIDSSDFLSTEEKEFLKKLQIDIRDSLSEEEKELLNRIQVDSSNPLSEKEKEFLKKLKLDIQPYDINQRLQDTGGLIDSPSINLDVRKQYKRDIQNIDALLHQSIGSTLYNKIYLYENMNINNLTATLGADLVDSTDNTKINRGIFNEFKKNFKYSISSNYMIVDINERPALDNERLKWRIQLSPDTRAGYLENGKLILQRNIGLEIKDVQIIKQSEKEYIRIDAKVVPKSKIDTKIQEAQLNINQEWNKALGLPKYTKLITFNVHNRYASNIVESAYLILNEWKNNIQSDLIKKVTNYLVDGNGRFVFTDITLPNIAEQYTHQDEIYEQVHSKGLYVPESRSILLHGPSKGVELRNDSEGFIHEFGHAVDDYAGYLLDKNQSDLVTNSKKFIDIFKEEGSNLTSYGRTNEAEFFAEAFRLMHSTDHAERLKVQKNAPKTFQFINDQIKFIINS
BoNT-A LC inh2 = BoNT/A light chain protease inhibitors, primary screen, biochemical, flow cytometry, MLPCN library; multiplex microsphere protease substrate cleavage; inhibition, % at 10 µM; 360,000 tested, 0.17% active; note: plate controls were buffer without enzyme for full effect and enzyme alone for no effect
Bead autofluor = compound fluorescence in toxin protease inhibitor counterscreen | compound autofluorescence counterscreen, microsphere flow cytometry; hits give high values | fluorescence intensity (concentration not given with the values) | 360,000 tested, 3.1% active | AID 624483; in the data active = fluorescence intensity above about 16000; inconclusive = no clear call, values can overlap the other calls
BoNT F protease = BoNT/F light chain protease inhibitors, primary screen, biochemical, flow cytometry, MLPCN library; Multiplex microsphere protease cleavage assay; AID 588497, 2011; 360,000 tested, 0.22% active; Botulinum neurotoxin type F light chain protease (Clostridium botulinum); inhibition, % at 10 µM; in the data active = inhibition above about 35%, passing the limit was not always enough; inconclusive = no clear call, values can overlap the other calls; note: plate controls were buffer without enzyme for full effect and enzyme alone for no effect
Active calls of the source: *; u = inconclusive. A selection: hits, their analogues and other compounds. The true share with any hit is near 3.5%. Cut-off read from the data, not from the text of the source, unless noted: active = inhibition above about 30%; inconclusive = no clear call, values can overlap the other calls; inactive = below that.

SMILES	Anthrax LF inh2	BoNT-A LC inh2	Bead autofluor	BoNT F protease
CCOC(=O)c1ccccc1NC(=O)c1cc2sccc2n1C	-1.1	1.5	22752*	1.7
CCOC(=O)c1cccc(NC(=O)c2cccs2)c1	-0.6	-0.3	2673	2.9
N#C/C(=C1\CCCN1)c1nc2ccccc2c(=O)[nH]1	-7.2	-1.1	2929	-1.5
O=C(NC12CC3CC(CC(C3)C1)C2)c1cccnc1	-0.3	-0.3	10972	-1.3
CCOC(=O)N1CCN(C(=O)c2cccn3c(=O)c4sccc4nc23)CC1	-7.8	u	22718*	-2.6
O=C(NCc1ccco1)c1sc(=S)n2c1[nH]c(=O)c1ccccc12	-0.5	u	22207*	3.1
Cc1ccc(-c2csc3nc(C)n(-n4c(C)ccc4C)c(=O)c23)o1	-1.6	-0.1	3228	-7.8
c1ccc2[nH]c(CSc3nccs3)nc2c1	u	1.7	u	2.8
CCOC(=O)c1sc(NC(=O)c2ccc(=O)[nH]c2)nc1C	18.5	1.9	3444	36.9*
CCc1nc2ccc(C(=O)NCCc3ccccn3)cn2c1N(C)Cc1ccc(N(C)C)cc1	-12.4	0.0	3852	-3.8
COC(=O)CSc1nnc(Cc2cc(=O)[nH]c(=O)[nH]2)n1-c1cccc(OC)c1	-1.5	-0.2	3913	4.4
C(=N\Nc1nc(-c2ccccc2)cs1)/c1cccnc1	-5.9	-4.9	23863*	-9.9
COC(=O)c1ccc(N2CCC(C)CC2)c(N)c1	-5.7	1.7	22414*	-2.5
CCNC(=S)NNC(=O)c1cc(-c2cccc(OCC)c2)nc2ccccc12	-3.9	-0.6	11129	-10.4
CCOC(=O)c1cc(NC(=O)N(C(C)C)C2CCCCC2)c(C)nc1C	-6.4	0.6	2869	-0.3
CCOC(=O)N1CCN(C(=O)COC(=O)c2ccc(Cl)nc2)CC1	4.5	-0.1	3602	0.1
CC(=O)c1cccc(NC(=O)c2ccco2)c1	1.3	0.2	3203	4.6
O=C(NCC1CCCO1)c1cc2ccccc2oc1=O (stereo not drawn)	1.1	0.4	2181	-0.2
C=CCn1c(CCNC(=O)c2cccs2)nnc1SCC(=O)c1cccc([N+](=O)[O-])c1	-0.2	3.9	14951	5.4
Cc1[nH]c2ccccc2c1/C=C(\C#N)C(=O)NC1CC1	1.6	-2.5	4539	-10.1
CCCCCCCCN1C(=O)C(O)=C(C(C)=O)C1c1ccccn1 (stereo not drawn)	-5.2	-25.6	31940*	-44.6
CCCn1nc(NC(=O)c2cccs2)c2cc3cc(C)ccc3nc21	-5.6	-1.8	3878	u
C=CCOc1c(Br)cc(CNc2ccc(NC(=O)C(C)C)c(OC)c2)cc1OC	-8.6	u	20313*	4.8
Cn1c(=O)cc(OCCCC(=O)N2CCC3(CC2)OCCO3)c2ccccc21	-6.7	-2.5	4019	-10.9
CN(c1ccc(F)cc1)S(=O)(=O)c1ccc(Cl)c(C(=O)NCC2(N3CCOCC3)CCCCC2)c1	-11.4	0.2	3516	-9.6
SMILES	Anthrax LF inh2	BoNT-A LC inh2	Bead autofluor	BoNT F protease
CC(C)C(=O)NC(C)C(c1cccs1)N1CCN(C)CC1 (stereo not drawn)	-3.4	-3.4	23161*	-3.1
COc1ccc(S(=O)(=O)NCCC(C)C)cc1C	-1.2	0.8	23019*	-0.4
Cc1cnc(C(=O)N2CCN(S(=O)(=O)c3ccc4ccccc4c3)CC2)cn1	-0.5	0.5	20208*	0.9
C/C(=N\NC(=O)c1ccccc1)c1ccc2c(c1)OCO2	1.7	0.2	22585*	4.3
O=C(C1CC(=O)N(c2ccc(F)c(Cl)c2)C1)N1CCOCC1 (stereo not drawn)	-0.9	0.4	3370	0.8
Cc1ccc(N2C(=O)CC(n3nc(C)cc3C)C2=O)cc1 (stereo not drawn)	-0.2	u	16252*	-3.6
CCOC(=O)c1cc(C#N)c(NCc2ccccc2)nc1C	-2.9	-1.1	11823	-11.1
CCCCOc1cccc(-c2cc(C(=O)NNC(=S)NCC)c3ccccc3n2)c1	1.2	-0.7	19871*	-2.3
Cc1cc(C)n(-c2cc(-n3nc(C)cc3C)ncn2)n1	-3.1	-0.5	9965	0.4
CC1Oc2ccccc2N(CC(=O)c2cccc(Cl)c2)C1=O (stereo not drawn)	-12.5	12.0	19669*	13.4
O=S(=O)(c1ccc(OC(F)(F)F)cc1)N1CCC(O)(c2cccc(C(F)(F)F)c2)CC1	-6.7	1.4	3952	-19.5
Cn1c2nc(=O)n(-c3ccccc3)c(=O)c-2nc2c1CCCC2	-14.2	-0.4	2961	-1.5
CNc1nnc(SCC(=O)N2c3ccccc3NC(=O)CC2C)s1 (stereo not drawn)	-2.1	-0.2	2907	0.8
Nc1n[nH]c(C2CCCCC2)n1	-2.9	-0.3	4027	-0.6
CNc1nc2c(c(=O)n(C)c(=O)n2C)n1Cc1ccccc1	-0.8	2.4	21814*	2.9
COc1ccc(NC(=O)c2cc(S(=O)(=O)N3CCCCC3)ccc2N2CCCCC2)cn1	0.6	-1.1	23676*	-1.5
Cc1ccccc1CN1CCNC1=O	-8.6	2.4	19805*	-1.5
CCOC(=O)c1ccc(S(=O)(=O)N2CCN(CC(=O)NC(=O)NC(C)(C)C)CC2)cc1	-0.1	u	u	-9.6
CS(=O)(=O)c1ccc(Cl)c(NC(=O)c2cc(S(=O)(=O)N3CCOCC3)ccc2N2CCCC2)c1	0.3	-0.3	4524	4.8
Cc1cnc(C(=O)Nc2ccc(C(C)C)cc2)cn1	-1.3	-0.2	3899	-2.2
CCc1cc(C(=O)COc2ccccc2F)c(O)cc1O	-5.9	u	18558*	2.1
Cc1ccc(S(=O)(=O)Oc2ccc(/C=C3\N=C(c4cccc(C)c4)OC3=O)cc2)cc1	3.2	3.8	21802*	3.6
CCc1cccc(NC(=O)Cn2cccc2)c1	-4.2	-1.4	23986*	-1.8
Cc1[nH]c2ccccc2c1/C=C(\C#N)C(=O)NC(C)c1ccccc1 (stereo not drawn)	-6.0	3.0	22234*	2.8
Cc1ccc(OCC(O)Cn2c(=N)n(CCN3CCCCC3)c3ccccc32)cc1 (stereo not drawn)	-4.1	-0.7	24505*	-6.0
SMILES	Anthrax LF inh2	BoNT-A LC inh2	Bead autofluor	BoNT F protease
CC1(C(=O)NC2CCCCCC2)CCC(=O)N1Cc1ccc2c(c1)OCO2 (stereo not drawn)	-5.9	0.2	16292*	-3.8
COc1cccc(CNC(=O)CCNC(=O)c2ccc(Br)o2)c1	-0.7	-2.0	5423	-3.0
Cc1cc(NC(=O)c2ccccc2Cl)ccc1NC(=O)c1ccccc1Cl	-9.6	1.0	3900	-5.5
O=C(CSc1nccc(=O)[nH]1)Nc1ccc(F)c(Cl)c1	-0.1	u	24003*	-0.4
CCCc1cc(N2CCCC(C(=O)Nc3cc(Cl)ccc3OC)C2)n2ncnc2n1 (stereo not drawn)	1.4	u	16461*	0.2
COc1ccccc1CC(=O)Nc1ccc(S(=O)(=O)N2CCCCC2)cc1	-10.7	-0.3	4278	6.3
COc1cc2c(cc1NS(=O)(=O)N1CCCCC1)oc1ccccc12	-5.5	-4.0	23461*	-4.9
CCN1C(=O)/C(=C2/C=CC=CN2C)SC1=S	-2.3	-3.4	23187*	-9.1

Compound activity: PubChem BioAssay, NMMLSC
